This is part of a sample that, as a whole, favours compounds with a hit. Of some 83,000 tested, about 20% had one in any assay.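 Activity criterion: percent growth below 10, measured after cells in 96-well plates were exposed to a single compound concentration for 48 hours.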 A number with no mark means an inactive call. The source made the active and inactive calls.

What all share (assay): NCI-60 one-dose screen, 48 h (100 = growth as untreated, 0 = no growth, -100 = all killed)
In one assay the test system is NCI-H23 lung. The following applies: 10 µM unless noted.
The test system of another assay is NCI-H226 lung. The conditions noted are these: 10 µM unless noted.
Another assay concerns NCI-H322M lung. The conditions noted are these: 10 µM unless noted.
The next assay relates to HOP-62 NSCLC. The conditions noted are these: 10 µM unless noted.
The next assay concerns NCI-H460 lung. The following applies: 10 µM unless noted.
In the next assay the test system is HOP-92 NSCLC. The conditions noted are these: 10 µM unless noted.
The test system of another assay is NCI-H522 lung. The conditions noted are these: 10 µM.
The next assay deals with 786-0 renal. The following applies: 10 µM unless noted.
In a further assay the test system is K-562 leukemia. The following applies: 10 µM unless noted.
The subject of a further assay is MALME-3M melanoma. The conditions noted are these: 10 µM unless noted.
In another assay the test system is MDA-MB-231 breast. The conditions noted are these: 10 µM unless noted.
The subject of another assay is SF-268 CNS. The following applies: 10 µM unless noted.
The next assay concerns SF-295 CNS. The conditions noted are these: 10 µM unless noted.
In another assay the test system is SF-539 CNS. The conditions noted are these: 10 µM unless noted.
The next assay concerns UACC-257 melanoma. The conditions noted are these: 10 µM unless noted.
The next assay deals with M14 melanoma. The conditions noted are these: 10 µM unless noted.
A further assay concerns A549/ATCC NSCLC. The following applies: 10 µM unless noted.
Another assay relates to COLO 205 colon. The conditions noted are these: 10 µM unless noted.
The test system of a further assay is DU-145 prostate. The following applies: 10 µM unless noted.
A further assay concerns RXF 393 renal. The following applies: 10 µM unless noted.

Turning to `O=C(N/N=C/c1ccc(Cl)cc1Cl)c1ccccc1Nc1cccc(C(F)(F)F)c1`, the growth is 70.5% with NCI-H23 lung; 50% with NCI-H226 lung; 86.2% in the assay with NCI-H322M lung; 57.9% in the assay with HOP-62 NSCLC; 104% with NCI-H460 lung; -0.368% (active) in the assay with HOP-92 NSCLC. In addition, the growth in the assay on NCI-H522 lung was 67%; in the assay on 786-0 renal it was 74.9%; in the assay with K-562 leukemia it was 35.3%; in the assay on MALME-3M melanoma, 92.5%; in the assay on MDA-MB-231 breast it was 48.9%; with SF-268 CNS it was 112%. Besides, the growth is 24.4% with SF-295 CNS, -93% (active) with SF-539 CNS, 83.6% in the assay on UACC-257 melanoma and 95.6% in the assay with M14 melanoma.
Take `O=c1ccn(C2CC=C(CO)O2)c(=O)[nH]1` (stereo not drawn): the growth in the assay on NCI-H23 lung was 91.9%; in the assay on NCI-H226 lung it was 95.7%; in the assay with NCI-H322M lung it was 95.9%; in the assay on HOP-62 NSCLC it was 102%; in the assay with NCI-H460 lung it was 124%; in the assay on HOP-92 NSCLC it was 38.1%. Further, the growth with A549/ATCC NSCLC is 106%; with 786-0 renal, 93.4%; with COLO 205 colon it was 106%; in the assay with DU-145 prostate, 108%; with K-562 leukemia it was 92.8%; with MALME-3M melanoma, 80.9%. For the same compound, the growth in the assay on MDA-MB-231 breast is 104%; with RXF 393 renal, 8.91% (active); in the assay with SF-268 CNS, 109%; in the assay with SF-295 CNS, 92.9%; in the assay with SF-539 CNS it was 99.8%; with UACC-257 melanoma, 78.3%. For the same compound, the growth in the assay on M14 melanoma was 81.4%.
As for `CCOC(=O)/C(=C/CC/C(C)=C/CC/C(C)=C/CCc1ccoc1)CC(=O)N1CCCCC1`, the growth is 66.4% with NCI-H23 lung; 73% in the assay on NCI-H226 lung; -91.8% (active) in the assay on NCI-H322M lung; 86% in the assay with HOP-62 NSCLC; -56.4% (active) with NCI-H460 lung; -11.2% (active) in the assay on HOP-92 NSCLC. Besides, the growth in the assay on A549/ATCC NSCLC was 5.91% (active); with 786-0 renal it was 86.3%; in the assay with COLO 205 colon, 1.9% (active); in the assay with DU-145 prostate, 62.8%; in the assay with K-562 leukemia, 18.1%; in the assay on MALME-3M melanoma, 15.2%. The growth with MDA-MB-231 breast was -21.9% (active); in the assay on RXF 393 renal it was 77.8%; in the assay on SF-268 CNS, 66.4%; in the assay with SF-295 CNS it was 33%; with SF-539 CNS it was 76.3%; in the assay with UACC-257 melanoma, 12.7%. Moreover, in the assay on M14 melanoma, the growth was 31.4%.
For `O=C(/C=C/c1ccc(C(F)(F)F)cc1)c1ccc(Nc2nc(NCCO)nc(NCCO)n2)cc1`, the growth in the assay on NCI-H23 lung was 84.3%; in the assay with NCI-H226 lung it was 75.3%; in the assay with NCI-H322M lung, 74.8%; with HOP-62 NSCLC, 22.3%; in the assay with NCI-H460 lung it was 82.8%; in the assay with HOP-92 NSCLC, 99.3%. In addition, the growth in the assay on A549/ATCC NSCLC was 34.9%; in the assay on 786-0 renal it was 30.4%; in the assay with COLO 205 colon, 37.3%; in the assay with DU-145 prostate it was 52.9%; in the assay with K-562 leukemia it was 11.7%; in the assay on MALME-3M melanoma, 66.2%. Besides, the growth is 71% in the assay on MDA-MB-231 breast; 74.2% in the assay on RXF 393 renal; 54% in the assay on SF-268 CNS; 44.6% in the assay with SF-295 CNS; 29.3% in the assay with SF-539 CNS; 80.8% in the assay with UACC-257 melanoma. The growth in the assay on M14 melanoma is 65.4%.
Regarding `COc1ccc(CNC(=O)c2c(C)n([O-])c3ccc(OC)cc3[n+]2=O)cc1`, the growth was 98.2% in the assay with NCI-H23 lung; 110% with NCI-H226 lung; 89.7% in the assay on NCI-H322M lung; 105% in the assay on HOP-62 NSCLC; 118% with NCI-H460 lung; -1.17% (active) in the assay on HOP-92 NSCLC. For the same compound, the growth in the assay with NCI-H522 lung was -2.57% (active); with 786-0 renal, 96%; with K-562 leukemia, 90.8%; in the assay on MALME-3M melanoma, 98.6%; in the assay with MDA-MB-231 breast, 111%; in the assay on SF-268 CNS, 103%. Moreover, the growth is 239% with SF-295 CNS, 118% in the assay with SF-539 CNS, 109% with UACC-257 melanoma and 107% with M14 melanoma.
In the case of `O=C1c2cccc(NCCN=Cc3ccccc3O)c2C(=O)c2c(NCCN=Cc3ccccc3O)cccc21`, the growth in the assay on NCI-H23 lung was 27.8%; in the assay with NCI-H226 lung, 73.1%; with NCI-H322M lung it was -19.2% (active); in the assay on HOP-62 NSCLC it was 17.6%; in the assay on NCI-H460 lung, 4.28% (active); in the assay on HOP-92 NSCLC, -38.3% (active). The growth in the assay with A549/ATCC NSCLC is 25.7%; in the assay on 786-0 renal it was 36.7%; in the assay with COLO 205 colon, 8.33% (active); in the assay on DU-145 prostate it was 16%; in the assay on K-562 leukemia, 38%; in the assay with MALME-3M melanoma, 21.8%. Further, the growth with MDA-MB-231 breast is 21%; in the assay on RXF 393 renal, 33.9%; in the assay with SF-268 CNS it was 7.05% (active); with SF-295 CNS it was 49.8%; in the assay on SF-539 CNS, 22.4%; in the assay on UACC-257 melanoma, 94.6%.
On to `COC(=O)c1cc2c(/C=C3/NC(=S)NC3=O)coc2n1C`, for which the growth was 103% with NCI-H23 lung; 110% with NCI-H226 lung; 87.1% in the assay with NCI-H322M lung; 89.3% in the assay with HOP-62 NSCLC; 115% with NCI-H460 lung; -38.5% (active) in the assay with HOP-92 NSCLC. Besides, the growth is 104% with A549/ATCC NSCLC; 98.2% in the assay with 786-0 renal; 97.7% in the assay on COLO 205 colon; 134% with DU-145 prostate; 95.6% in the assay on K-562 leukemia; 58.4% with MALME-3M melanoma. The growth in the assay with MDA-MB-231 breast was 82.2%; in the assay on RXF 393 renal it was 38.4%; in the assay with SF-268 CNS, 37.7%; with SF-295 CNS it was 45.2%; with SF-539 CNS it was 82.2%; with UACC-257 melanoma, 107%.
As for `C=CCN(/C=C/CN(CC=C)CC=C)CC=C`, the growth was 108% in the assay on NCI-H23 lung; 95.7% with NCI-H226 lung; 96.7% in the assay on NCI-H322M lung; 97.7% in the assay with HOP-62 NSCLC; 105% in the assay on NCI-H460 lung; 91.2% in the assay on HOP-92 NSCLC. Also, the growth was 99.6% with A549/ATCC NSCLC; 104% with 786-0 renal; 107% in the assay with COLO 205 colon; 110% in the assay on DU-145 prostate; 100% in the assay with K-562 leukemia; 102% in the assay on MALME-3M melanoma. The growth with MDA-MB-231 breast is 90.4%; in the assay on RXF 393 renal, 111%; in the assay with SF-268 CNS, 105%; with SF-295 CNS, 84.3%; with SF-539 CNS, 99.7%; in the assay with UACC-257 melanoma it was 108%. Besides, the growth with M14 melanoma was 103%.
Turning to `CCCCCCC(CC#N)(CCC)CCCC` (stereo not drawn), the growth is 110% in the assay on NCI-H23 lung; 96.7% with NCI-H226 lung; 113% with NCI-H322M lung; 111% in the assay with HOP-62 NSCLC; 98.9% with NCI-H460 lung; 73.9% in the assay on HOP-92 NSCLC. Besides, the growth is 103% in the assay with A549/ATCC NSCLC; 108% in the assay on 786-0 renal; 129% in the assay with COLO 205 colon; 121% in the assay on DU-145 prostate; 106% in the assay on K-562 leukemia; 100% in the assay with MALME-3M melanoma. The growth with MDA-MB-231 breast is 106%; with RXF 393 renal, 106%; in the assay with SF-268 CNS it was 115%; in the assay on SF-295 CNS it was 39.5%; in the assay with SF-539 CNS it was 85.3%; with UACC-257 melanoma, 104%. For the same compound, the growth in the assay with M14 melanoma was 110%.
Take `CCN(CC)c1ccc(/C=C/C(=O)c2cccc(NS(C)(=O)=O)c2)cc1`: the growth was 18.7% in the assay on NCI-H23 lung; 43.1% with NCI-H226 lung; 89% in the assay with NCI-H322M lung; 42.6% with HOP-62 NSCLC; 42.3% in the assay on NCI-H460 lung; 19.9% in the assay with HOP-92 NSCLC. Moreover, the growth was 4.67% (active) in the assay on NCI-H522 lung; 32.3% in the assay on 786-0 renal; 49.6% in the assay on DU-145 prostate; 76.2% with MALME-3M melanoma; 43% in the assay on MDA-MB-231 breast; 61.5% with SF-268 CNS. In addition, the growth in the assay on SF-295 CNS was 47.5%; in the assay with SF-539 CNS, 40.6%; with M14 melanoma, 32.1%.

Source of the values: PubChem BioAssay (NCI).
